This is an account of results in PubChem BioAssay (NCI).

This is part of a sample that, as a whole, favours compounds with a hit. Of some 83,000 tested, about 20% had one in any assay.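 Note: values are percent growth. 100 is the growth of untreated cells, values between 100 and 0 indicate rising inhibition; between -100 and 0 indicates cell death.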 A number with no mark means an inactive call. Activity calls are given as the source filed them. How the source made its calls: active means growth percent below 10; inactive means the rest.

One test concerns OVCAR-5 ovarian. Description: NCI-60 one-dose screen, 48 h (100 = growth as untreated, 0 = no growth, -100 = all killed). Particulars: 10 µM unless noted.
As to `C=C(C)[C@@H]1CC[C@]2(C(=O)O)CC[C@]3(C)[C@H](CC[C@@H]4[C@@]5(C)C/C(=C/c6ccco6)C(=O)C(C)(C)[C@@H]5CC[C@]43C)[C@@H]12`, the growth is -44.4% [100 µM] (active).
On the same count and under the same terms, under `C[n+]1cccc(NC(=O)c2ccc3ccc4ccc(C(=O)Nc5ccc[n+](C)c5)nc4c3n2)c1` stands 79.5%.
Same read-out and setting: under `Cc1ccc(S(=O)(=O)N/N=C2\CC3CCC2(C)C3(C)C)cc1` (centres undefined) stands 83.4%.
For the compound `CCOC(=O)c1nn(C2CCCCO2)c2ccc(NC(=O)Cn3nnc4ccccc43)cc12` (centres undefined), the growth is 97.7%.
Still for that read-out and setting: under `O=C(Nc1ccc(Oc2ccc(F)cc2)c(Cl)c1)c1cccnn1` stands 84%; under `Cc1ccc2c(n1)C(=O)C(Cl)=C(Nc1ccc(N3CCN(C)CC3)cc1)C2=O`, -7.55% (active); under `c1cc2ccc1CNCCN1CCNCc3ccc(cc3)Oc3ccc(cc3)CNCCN(CCNCc3ccc(cc3)O2)CCNCc2ccc(cc2)Oc2ccc(cc2)CNCC1`, -55.1% (active).
On to `CCCCCCCCN(CCCCCCCC)CC(O)c1ccc(Cl)c(C)c1Cl` (centres undefined), for which the growth was 84.1%.

Another test deals with OVCAR-4 ovarian. The description is as above. The conditions noted are these: 10 µM.
As to `O=C1/C(=C\c2cn(CC(O)CN3CCCCC3)c3ccccc23)c2ccccc2N1c1c(Cl)cccc1Cl` (centres undefined), the growth was -68.6% (active).
The same measure, in the same setting: with `COc1ccc(OC)c([N+](=O)[O-])c1C(=O)CNC(C)=O` the figure was 103%; with `Nc1cccc2c1C(=O)c1cccc(NC(=O)c3ccccc3)c1C2=O`, 53%.
As to `CCNc1cc2c(cc1Br)-c1ccccc1C2=O`, the growth was 92.5%.
In the case of `CCOc1cccc2c(NC(C)CCCN(CC)CC)c(C)cnc12` (centres undefined), the growth is 108%.
For `COc1cc(-c2nc(SCCC(C)C)nc(Nc3ccccc3)c2C#N)cc(OC)c1OC`, the growth was 88.3%.
For `CN(C)C(=S)Sc1ccc([N+](=O)[O-])cc1[N+](=O)[O-]`, the growth is 20.8%.
On the same count and under the same terms, under `Nc1ccc(Cl)c([N+](=O)[O-])c1` stands 97.4%.
Regarding `CCCCCCCCCCCCNC(=S)N/N=C/c1ccccc1O`, the growth was 65.2%.
For `COc1cccc(-c2[nH]c(=S)ncc2C(=O)c2ccccc2)c1`, the growth is 94.9%.
As for `Cc1ccc(N)c(O)c1`, the growth is 84.2%.
For `CCOC(=O)CCC[P+](c1ccccc1)(c1ccccc1)c1ccccc1`, the growth was 81.7%.
Still for that read-out and setting: with `CCN(CC)c1cc(N)c(Cc2c(N)cc(N(CC)CC)cc2Cl)c(Cl)c1` the figure was 23.8%.
Still for that read-out and setting: with `N#CCCc1c[nH]c2ccccc12` the figure was 93%; with `C[C@@H]1C[C@H]2C(=O)O[C@@H](C)[C@H](NC(=O)[C@H](Cc3cc(F)cc(F)c3)NC(=O)Nc3ccc(C4CC4)cc3F)C(=O)N3CCC[C@H]3C(=O)N3CCCC[C@H]3C(=O)N[C@@H](C)C(=O)N2C1`, 7.8% (active); with `CCN(CC)CCCC(C)Nc1c2ccc(C)cc2nc2ccc(OC)cc12` (centres undefined), -6.2% (active).
Still for that read-out and setting: with `CCOC(=O)c1nn(C2CCCCO2)c2ccc(NC(=O)Cn3nnc4ccccc43)cc12` (centres undefined) the figure was 104%.
Regarding `Cn1cc(-c2nnc(-c3cn(C)c4ncc(Br)cc34)o2)c2ccccc21`, the growth was 90.3%.
For `c1cc2ccc1CNCCN1CCNCc3ccc(cc3)Oc3ccc(cc3)CNCCN(CCNCc3ccc(cc3)O2)CCNCc2ccc(cc2)Oc2ccc(cc2)CNCC1`, the growth is -77.6% (active).
Same read-out and setting: with `Cc1ccc(-c2cn(C/C=C3\C=CN(S(=O)(=O)c4ccccc4)CC3)nn2)cc1` the figure was 74.2%; with `CCCCCCCCN(CCCCCCCC)CC(O)c1ccc(Cl)c(C)c1Cl` (centres undefined), 93.5%.
